Screens deposited in PubChem by National Center for Advancing Translational Sciences (NCATS).
ATXN2 expr inh: Primary qHTS for Inhibitors of ATXN expression | HEK-293 ATXN2-luciferase reporter, luminescence, 24 h | 360,000 compounds, 0.72% hits | Potency, µM (series often up to 57 µM), for inactives: at the top dose activity change, negative = inhibition, actives largely listed as inhibitors; note: % is set by controls: 0 for no effect and ±100 for the full control effect; nearly all actives have a fitted effect of over 55% in size
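ATXN2-luciferase reporter cells (luciferase flanked by upstream and downstream ATXN2 gene portions) were treated 24 h at 37 °C with compounds at up to 57 uM. SteadyGlo luminescence gave expression; GF-AFC fluorescence gave viability.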
ATXN viability: Viability Counterscreen for Primary qHTS for Inhibitors of ATXN expression; S2 cells (HEK-293 line with an ATXN2-luciferase reporter) viability, CellTiter-Fluor protease fluorescence, 24 h; Potency, µM (titrated, usually from 56.7 µM), actives largely listed as cytotoxic; 400,000 compounds, 0.49% hits; note: nearly all actives have a fitted effect of over 40% in size
Nrf2 activator: qHTS of Nrf2 Activators; AREc32 ARE-luciferase reporter (MCF7-derived line), luminescence, 24 h; Potency, µM (titrated, usually from 46.1 µM), without a hit: at the top dose activation, actives largely listed as activators; 410,000 compounds, 0.31% hits; note: % of control where 0% means no effect; nearly all actives have a fitted effect of over 65% in size
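Reporter line AREc32 (ARE-Fluc), seeded overnight in OPTI-MEM with 5% FBS; compound pin-transferred, 24 hr at 37 deg C, 5% CO2; luminescent read-out.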
A549 viability: Nrf2 qHTS screen for inhibitors: counterscreen for cytotoxicity. A549 ARE-Fluc cells, CellTiter-Fluor viability, 18-24 h. Potency, µM (top dose mostly 46 µM), for the others: at the top dose activity change, negative = cytotoxicity, hits mostly inhibitors. 390,000 compounds, 0.16% hits. AID 504648, 2011; note: % is set by controls: 0 for no effect and ±100 for the full control effect
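A549 ARE-Fluc cells in 5% FBS OPTI-MEM, 5000 cells/well, rested 2 h then exposed to compounds in concentration-response for 18-24 h at 37 °C. Viability by CellTiter-Fluor fluorescence (Ex 405/Em 525) after 30 min; luciferase luminescence (BugLite, 15 min, RT) read afterwards.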
Nrf2 inh: Nrf2 qHTS screen for inhibitors | A549 ARE-Fluc reporter, luciferase luminescence, 18-24 h | Potency, µM (highest dose often 46 µM), for the others: top-dose activity change, negative = inhibition, actives largely listed as inhibitors | 360,000 compounds, 2.1% hits | AID 504444, 2011; note: % is set by controls: 0 for no effect and ±100 for the full control effect; nearly all actives have a fitted effect of over 60% in size
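A549 ARE_Fluc cells (5000/well, 5% FBS OPTI-MEM) pre-incubated 2 h, then treated with compounds 18-24 h at 37C/5% CO2 in concentration-response. CellTiter-Fluor viability read first; BugLite luciferase luminescence after 15 min at room temperature gives Nrf2 activity.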
Numbers without * were called inactive; i = inactive; ? = inconclusive; . = not tested or not shown; [ ] = remark or other dose. The list is not random: actives were taken first. Their share in the collection is about 2.9%. Calls come from the whole dose curve; as a rule, active = well fitted curve in the direction sought with a large enough effect; inconclusive = small, poorly fitted or top-dose-only effect, or another doubt; inactive = no such curve, though single readings can be large; an effect the other way counts as inactive or inconclusive. Potency is the fitted concentration of half-maximal effect.

SMILES	ATXN2 expr inh	ATXN viability	Nrf2 activator	A549 viability	Nrf2 inh
Cc1ccnc(N(C(=O)c2cccs2)C(=O)c2cccs2)c1	18%	i	10µM*	0%	5%
NNC(=O)c1ccc(CSc2nc3ccccc3s2)cc1	-36%	i	11%	8%	10%
Cc1cc2c(C)cc(=O)[nH]c2cc1NC(=O)CCl	.	11µM*	?	19%	?
Cn1cnnc1SCC(=O)Nc1cc(C(=O)O)cc(C(=O)O)c1	12%	i	0%	12%	.
CCCCN(CCCC)C(C(N)=O)c1ccc(OC)cc1 (stereo unspecified)	7%	i	.	.	.
CCc1cccc2c(C(=O)COC(=O)c3ccc([N+](=O)[O-])s3)c[nH]c12	-26%	i	19%	21µM*	?
COc1ccc(NC(=O)C(OC(=O)CNC(=O)c2ccccc2)c2ccccc2)cc1Cl (stereo unspecified)	.	.	.	-4%	-3%
Oc1ccc(Br)cc1C1C=C(c2ccc3c(c2)OCO3)NC(c2ccc(Br)cc2)N1 (stereo unspecified)	.	.	.	0%	6%
COc1ccc(CNc2ncc(-c3ccc(F)cc3)n2C)c2ccccc12	2µM*	i	-2%	0%	21µM*
CCc1ccc(C2c3[nH]c4ccccc4c3CCN2C(=O)CN2CCN(CC)CC2)cc1 (stereo unspecified)	?	25µM*	13%	-7%	18%
O=C(Nc1nc(-c2ccccc2)cs1)C1CCCN(S(=O)(=O)c2ccccc2)C1 (stereo unspecified)	?	?	0%	0%[1.84 µM]	21µM*
Cc1ccc(C)c(OCC(=O)Nc2ccncc2)c1	.	i	2%	3%	5.2µM*
CCNc1nc(C#N)nc(N2CCOCC2)n1	.	.	.	-7%	16µM*
C=CS(=O)(=O)O	.	i	.	.	.
CCc1ccccc1NC(=O)C(CC)Sc1nc2cc3c(cc2c(=O)n1Cc1ccco1)OCO3 (stereo unspecified)	16µM*	18µM*	0%	-26%	?
CCOC(=O)c1c(-c2cccs2)csc1NC(=O)CC(C)C	1%	i	0%	15%	-9%
O=C(c1cnn2cccnc12)N1CCOc2ccc(C(O)C(c3ccccc3)c3ccccc3)cc2C1 (stereo unspecified)	.	i	.	.	.
Cc1ccnc(Sc2ccc([N+](=O)[O-])cc2[N+](=O)[O-])n1	?	?	5%	?	?
O=C(Oc1ccccc1N1C(=O)C2CCCCC2C1=O)c1ccccc1 (stereo unspecified)	-6%	i	-1%	1%	-18%
O=C1CCCC(=O)C1C(=O)c1ccc(C(F)(F)F)cc1[N+](=O)[O-]	11%	.	.	.	.
Cc1cccc2sc(N(Cc3cccnc3)C(=O)CCS(=O)(=O)c3ccccc3)nc12	.	.	22µM*	4%	.
Cc1oc(-c2ccc(Cl)cc2)nc1CN1CCCC(C(=O)N2CCOCC2)C1 (stereo unspecified)	11%	i	4%	0%	?
Cc1noc(C)c1CSCC(=O)N1CCN(c2ccc([N+](=O)[O-])cc2)CC1	?	?	5%	?	21µM*
CC(=O)NC(c1ccc(C)cc1)c1cc(Cl)c2cccnc2c1O (stereo unspecified)	11µM*	i	0%	-24%	-26%
CCN(c1ccccc1)S(=O)(=O)c1ccc(C(=O)Nc2nnc(C3CC3)o2)cc1	-26%[11.3 µM]	i	0%	?	12µM*
C#CC[N+](CC)(CC)CC#Cc1cccc(Cl)c1	-9%	i	0%	-17%	10µM*
O=S(=O)(/C=C/c1ccccc1)N1CCC(n2c(C3CCCO3)nc3cccnc32)CC1 (stereo unspecified)	.	i	.	.	.
O=S(=O)(c1ccc(C(F)(F)F)cc1)N1CCN(S(=O)(=O)c2ccc3c(c2)OCCO3)CC1	.	.	.	-3%	-15%
N#CCSc1nnc(-c2sc3ccccc3c2Cl)o1	-9%	i	?	-1%	-18%
